The whole screen tested about 53,000 sequences, of which about 3,700 (7%) were called active.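 How the source made its calls: active means gene knockdowns whose robust z-score for IL-1 alpha signal is at least 2 or at most -2, so actives lie on both sides; inactive means the rest.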 The sample as a whole holds a higher share of actives than the screen did.

Z-score data for 30 sequences are collected here from PubChem BioAssay AID1508600 (Functional Genomics Laboratory (NCATS/FGL), 2020).

A short description of this test: Components of the Cytosolic LPS Sensing Pathway: Gene Identification via Genome-wide siRNA Screen.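 Further: robust z of the log signal after scaling to non-targeting control siRNA wells of the plate.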 The settings on record: RAW264.7 macrophages, IL-1a HTRF, actives lie on both sides, screened at 100 nM (by protocol), cells primed 5 h with Pam3CSK4 first. In short, it runs like this: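 RAW264.7; siRNA 100 nM final, RNAiMAX, 48h 37 degrees C; Pam3CSK4 5 h; LipidA + TransIT-TKO 24 h; IL-1a HTRF; CellTiter-Glo viability; robust z vs negative-control median.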
A general note: Time-resolved FRET reads energy transfer from a long-lived donor to a nearby acceptor.
Turning to GGAUGAAAGUCCAACCACATT against Tulp2, the z-score is -0.17 (inactive). With GCACAUCGAAAAUGCCCUGTT against Cpt1c the figure was -0.154 (inactive); with CCUAUAAGUGAACUGUGAUTT against Aig1, -0.71 (inactive). As to CCUAAUAAGCCAUAUGCAUTT against Alkbh8, the z-score was -0.449 (inactive). With GGAUGUCAUCAAUGCUAUGTT against Olfr1022 the figure was -0.643 (inactive); with CCAUGAGUAUCAAGUCAAUTT against Septin9, 1.14 (inactive). With GGCUUCAUAAGAUCAAAGATT against Lca5l the figure was -2.88 (active); with GGCCUUGCUUUCAUAAAGUTT against Mrpl49, 0.348 (inactive). With GGUGAAGCGAAUUCUCUACTT against Upb1 the figure was -0.362 (inactive); with CCUUGCAGCAUCAGGACUUTT against Ascl2, 4.06 (active). In the case of CGAUCCAUGUUGUAAGCGCTT against Adam39, the z-score was 0.347 (inactive). With GGGUUGUUUGUCUUGUUCGTT against Rspo2 the figure was 0.847 (inactive).

Consider GGUCAGAUACAAUGUAUAUTT against Ap1s3, for which the z-score is -0.793 (inactive). The figure for CGUCAAAGGAGACAGCUUUTT against Rbm15b is 1.56 (inactive); for GGACAACUUUGAGGAGAUGTT against Tubg2 it is 3.23 (active); for GGGCGGUUCAAAAGGUCAGTT against Cacnb1 it is 2.27 (active).

With GGCCCUAAUUUCAGUAAUATT against Pigv, the z-score was 0.568 (inactive). With CGCCUUAUAAUAUACCUAUTT against Clmp the figure was 1.12 (inactive); with ACUUCACGAUGGAAAAAUUTT against Gm9732, -1.63 (inactive). The figure for CGUGUGUGUUAUGAAUCAATT against Tmem161a is 0.984 (inactive); for GCUUGUUGGUGGUCUCCUGTT against Spink7 it is -2.28 (active).

Take GCCUGGUUACAGCAUUAACTT against Rimkla: the z-score is -1.75 (inactive). The figure for GGAAAGAUGAGACCACCCGTT against Stau1 is -0.582 (inactive). With GGGUCAUCGGAACAGAACUTT against Sult3a1 the figure was -2.26 (active); with GGUCAUCGGGAGGUUUGAATT against Nfkbil1, -0.0141 (inactive).

For GGGAAGGCUGAAUGACUGCTT against Vamp5, the z-score is 0.257 (inactive).

For the sequence CGACAAGGGUUUUUAUUCUTT against Smcr8, the z-score was -0.414 (inactive).

With CCUCUCAGAUUUUCACAUATT against Zfp599, the z-score is 1.36 (inactive).

Regarding CCUUUGGAAUUUCUAAUACTT against Stil, the z-score is -0.286 (inactive).

Consider CCUAAAGUCACAUCUAAGATT against Pum3, for which the z-score is 1.06 (inactive).
